Screens deposited in PubChem by Broad Institute.
Compounds with a hit are over-represented: about 2.3% of the library has one in this group of screens.
p53 PUMA act – restores mutant p53 pathway signaling in SW480 cells | activation, % at 9.98 µM | SW480 PUMA-promoter luciferase, p53 mutant reactivation | AID 624151 | 28,000 tested, 1.5% active; in the data active = activation above about 52%
ID4 SMM – binds human ID4 protein on microarray; P47928; 31,000 tested, 1.2% active; calls only; small molecule microarray, Flag-ID4 binding, fluorescence F/B; call rule not given here;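 also: a binder raises fluorescence above local background on the spot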
Target sequence (P47928 whole entry, looked up): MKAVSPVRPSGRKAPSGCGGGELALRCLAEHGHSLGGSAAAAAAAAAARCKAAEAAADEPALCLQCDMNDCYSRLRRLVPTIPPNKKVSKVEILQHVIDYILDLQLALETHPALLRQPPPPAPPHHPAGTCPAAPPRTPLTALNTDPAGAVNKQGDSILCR
The depositor's hits bear a star; i = inactive; ? = inconclusive; . = no result shown; + = active, no number.

SMILES	p53 PUMA act	ID4 SMM
COC(=O)c1ccccc1NC(=O)CNC(=O)c1ccccc1	-9.3	i
C[C@@H]1CN([C@@H](C)CO)C(=O)c2cc(NC(=O)NC3CCCCC3)ccc2O[C@@H]1CN(C)S(=O)(=O)c1ccc(Cl)cc1	-0.5	i
CC(C(=O)NC1CCCCC1)N(c1ccc(Cl)cc1)S(C)(=O)=O (stereo unspecified)	-1.0	i
CC(NC(=O)c1ccccc1)c1nc2ccccc2n1Cc1ccc(Cl)cc1Cl (stereo unspecified)	-18.1	i
CCn1c(SCC(=O)Nc2cccc(Br)c2)nnc1-c1ccc(C)cc1	-5.1	i
O=C(CSc1nc2ccc([N+](=O)[O-])cc2[nH]1)Nc1cc(C(F)(F)F)cc(C(F)(F)F)c1	-28.4	i
CC(=O)Nc1nccc(-c2cc(-c3cccc(C(F)(F)F)c3)no2)n1	79.5*	i
NS(=O)(=O)C#Cc1ccccc1	-31.3	i
Cc1ccc(Cl)c(OCC(O)Cn2cnc3ccccc32)c1 (stereo unspecified)	?	i
Cc1cccc(NC(=O)c2cc(NC(=O)CCC(=O)O)ccc2N2CCOCC2)c1	-12.3	+
Cc1ccc(NC(=O)COc2ccc(Br)cc2C)c([N+](=O)[O-])c1	45.3	i
Cc1c(NC(=O)c2ncn[nH]2)cccc1-c1nc2cc(Cl)ccc2o1	47.7	i
Cc1ccc2nc(-c3ccc(NC(=O)CN4CCN(C(=O)C5CCCO5)CC4)cc3)sc2c1 (stereo unspecified)	26.3	i
COc1ccc(C(=O)CSc2n[nH]c(-c3ccccc3)n2)cc1OC	-11.6	i
CCCCOC(=O)c1cc2c(cn1)[nH]c1ccccc12	70.8*	i
CC(=O)c1cccc(NC(=O)NCc2cccnc2)c1	-14.7	i
O=C(C[C@H]1CC[C@@H](NC(=O)C2CCC2)[C@@H](CO)O1)NCCCN1CCOCC1	.	+
COc1ccc(-c2nnc(SCC(=O)Nc3cccc(C(C)=O)c3)n2-c2ccccc2)cc1	4.3	i
CC(C)Cc1ccc(C(C)C(=O)Nc2cccc(-c3cnco3)c2)cc1 (stereo unspecified)	-14.3	i
O=C(Nc1ccccc1C(=O)NCCOc1ccccc1)c1ccccc1I	-1.4	i
C[C@H](CO)N1C[C@H](C)[C@H](CN(C)S(C)(=O)=O)Oc2c(NC(=O)Nc3ccc4c(c3)OCO4)cccc2C1=O	7.2	.
O=[N+]([O-])c1ccc(NC(=S)NCCCn2ccnc2)cc1	-4.1	i
O=C(CCSc1nc(-c2ccccc2)cs1)Nc1ccccc1	1.6	i
O=c1[nH]nc(SCCS(=O)(=O)c2ccc(F)cc2)n1Cc1ccco1	-5.6	i
Cc1[nH]c2ccccc2c1C(=O)CSc1ncn[nH]1	4.6	i
SMILES	p53 PUMA act	ID4 SMM
CNC[C@@H]1OCCCC[C@H](C)Oc2ccc(NS(=O)(=O)c3cn(C)cn3)cc2C(=O)N([C@@H](C)CO)C[C@@H]1C	2.4	+
COc1ccc2c(c1)C(C)CC(C)(C)N2C(=O)CSc1nc2ccccc2[nH]1 (stereo unspecified)	2.1	i
CCCc1occc(=O)c1CC=O	34.0	i
O=C(CCN1C(=O)c2ccccc2S1(=O)=O)Nc1cccc(Cl)c1Cl	-3.5	i
COc1cc(Cc2nccc3cc(OC)c(OC)cc23)c(NC(=O)c2cc(F)c(F)cc2Cl)cc1OC	0.6	i
O=C1c2cccc3cccc(c23)C(=O)N1CCc1cnc[nH]1	18.5	i
Cc1c(NC(=S)NCCc2c[nH]c3ccccc23)c(=O)n(-c2ccccc2)n1C	1.6	+
COc1ccccc1NC(=O)c1ccc(CSc2nnnn2-c2ccccc2)cc1	16.0	i
Cc1noc(C)c1NC(=O)N(C)C[C@@H]1OCCCC[C@H](C)Oc2ccc(NS(=O)(=O)c3cccs3)cc2C(=O)N([C@@H](C)CO)C[C@@H]1C	-2.3	+
O=C1O[C@@H](c2ccccc2)[C@@H](c2ccccc2)N2[C@@H](c3ccc(OCCO)cc3)[C@]3(C(=O)Nc4ccc(C#CC5(O)CCCCCC5)cc43)[C@@H](C(=O)NC[C@H](O)c3ccccc3)[C@H]12	.	i
COc1cc(OC)cc(-c2nnc(SCC(=O)Nc3ccccc3)o2)c1	102.3*	i
COc1ccc(-c2cc(=O)c3c(O)cc(O)cc3o2)cc1	94.7*	.
CCOc1cc(C2N=C(Nc3nc4ccccc4o3)NC3=C2C(=O)CC(C)(C)C3)ccc1O (stereo unspecified)	11.1	i
CC(Oc1ccc(Cl)cc1Cl)C(=O)Nc1cccc(-c2nc3ccccc3o2)c1 (stereo unspecified)	9.0	i
O=C(CSc1nc2sc3c(c2c(=O)[nH]1)CCCC3)Nc1ccc(Cl)cc1	-3.4	i
CC(C)(C)c1nc2scc(-c3ccc(Cl)cc3)n2n1	16.7	i
Cc1noc(C)c1NC(=O)N(C)C[C@H]1OCCCC[C@@H](C)Oc2ccc(NS(=O)(=O)c3cccs3)cc2C(=O)N([C@H](C)CO)C[C@H]1C	-5.3	+
COc1cccc(C(=O)Nc2ccc(NC(=O)C3CC=CCC3C(=O)O)cc2)c1 (stereo unspecified)	6.7	i
Cc1ccc(-n2c(C)nnc2SCC(=O)Nc2cccc(C(F)(F)F)c2)cc1	-5.9	i
OC(COc1ccccc1Cl)Cn1cnc2ccccc21 (stereo unspecified)	110.5*	i
Cc1nc2ccccc2n1CC(O)COc1ccccc1Cl (stereo unspecified)	-5.8	i
COc1c(OC/C=C(\C)CC2C=C(C)C(=O)O2)ccc2ccc(=O)oc12 (stereo unspecified)	.	i
COC(=O)c1ccc(Cl)c(NC(=O)CN(c2ccccc2Br)S(C)(=O)=O)c1	23.1	i
O=C(Nc1ccccc1C(=O)OCc1cccc(C(=O)c2ccccc2)c1)c1ccccc1	6.0	i
Cn1ccc2cc(NC(=O)Nc3cccnc3)ccc21	79.8*	+
SMILES	p53 PUMA act	ID4 SMM
Cc1ccc(S(=O)(=O)N[C@@H]2CCCN(Cc3ccc(OCCO)cc3)C2)cc1	.	+
O=C(CSc1nnc(-c2ccc(Cl)cc2)o1)Nc1ccc(I)cc1	24.4	i
COC(=O)c1ccc(OCC(O)Cn2c(C)nc3ccccc32)cc1 (stereo unspecified)	2.6	+
COc1cc(C)c2c(=O)cc(-c3ccccc3)oc2c1	85.5*	i
CC(Oc1ccc(Br)cc1)c1nc(-c2ccccn2)no1 (stereo unspecified)	60.3*	i
O=C(CSC1CC(=O)N(c2cccc(Cl)c2)C1=O)Nc1ccc(Br)cc1 (stereo unspecified)	-2.9	i
COc1ccc(S(=O)(=O)N(C)C[C@@H]2Oc3ccc(NC(=O)CCCN(C)C)cc3C(=O)N([C@H](C)CO)C[C@@H]2C)cc1	2.5	i
CC1=CCC(C(=O)O)C(C(=O)Nc2ccccc2NC(=O)c2ccc(C(F)(F)F)cc2)C1 (stereo unspecified)	107.7*	i
COC(=O)c1cc(-c2ccccc2)sc1NC(=S)Nc1ccn(C)n1	47.9	i
C[C@@H]1CCCCO[C@@H](CN(C)S(=O)(=O)c2cccs2)[C@@H](C)CN([C@H](C)CO)C(=O)c2cc(NS(C)(=O)=O)ccc2O1	5.7	i
COc1ccccc1Nc1nc(N)nc(CSc2ncccn2)n1	85.7*	i
